{
  "source": "PubChem BioAssay AID624390",
  "about": "(National Center for Advancing Translational Sciences (NCATS), 2012)",
  "note": "Unmarked numbers belong to inactive results. Calls follow the shape of the dose curve; as a rule, active = well fitted curve in the direction sought with a large enough effect; inactive = no such curve, though single readings can be large or run the other way.",
  "data": [
    {"molecular_target": "Pyruvate kinase PKLR (Homo sapiens) (UniProt P30613)", "sequence (P30613 whole entry, looked up, canonical isoform)": "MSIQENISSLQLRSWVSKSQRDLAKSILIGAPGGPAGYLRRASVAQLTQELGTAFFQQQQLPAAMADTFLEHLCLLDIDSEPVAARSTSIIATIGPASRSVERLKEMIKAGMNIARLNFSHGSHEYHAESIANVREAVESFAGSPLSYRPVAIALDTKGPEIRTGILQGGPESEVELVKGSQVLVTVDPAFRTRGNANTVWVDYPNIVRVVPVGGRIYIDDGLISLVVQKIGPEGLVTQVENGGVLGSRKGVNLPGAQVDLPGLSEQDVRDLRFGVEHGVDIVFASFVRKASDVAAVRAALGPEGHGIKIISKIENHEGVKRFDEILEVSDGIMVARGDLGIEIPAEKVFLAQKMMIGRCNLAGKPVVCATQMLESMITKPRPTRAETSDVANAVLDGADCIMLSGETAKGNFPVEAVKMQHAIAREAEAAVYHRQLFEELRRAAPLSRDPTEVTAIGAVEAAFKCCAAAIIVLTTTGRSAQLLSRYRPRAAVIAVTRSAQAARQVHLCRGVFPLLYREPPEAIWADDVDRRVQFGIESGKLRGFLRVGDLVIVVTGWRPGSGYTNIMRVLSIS", "assay": "qHTS for Activators of Human Muscle Isoform Pyruvate Kinase: Extended Characterization against Liver Pyruvate Kinase Probe 2", "details": "purified hPK-L, ATP production, Kinase-Glo luminescence; series mostly up to 57.7 µM; activity change, positive = activation: at the top concentration", "experimental": "Human pyruvate kinase liver (hPK-L) enzyme was supplied as a highly purified (>95% pure) preparation from Harvard Medical School and assayed for its ability to generate ATP from ADP using phosphoenolpyruvate (PEP) as a substrate. ATP generation was detected in a coupled reaction by luciferase-mediated luminescence, an ATP-dependent process. Pyruvate kinase substrates, PEP and ADP, were present in the assay at Km and approximately 10-fold below Km respectively. The enzyme was assayed at an intermediate level of activity to screen for both inhibitors and activators. NIH Chemical Genomics Center [NCGC] NIH Molecular Libraries Probe Centers Network [MLPCN] MLPCN Grant: MH085679 Assay Submitter (PI): Matthew G. Vander Heiden, Harvard Medical School\nThree uL of substrate mix (at r.t.) in assay buffer (50 mM Imidazole pH7.2, 50 mM KCl, 7 mM MgCl2, 0.01% Tween 20, 0.05% BSA) was dispensed into white solid bottom 1,536 well microtiter plates so that the final concentrations of substrates in the assay were 0.1 mM ADP and 0.5 mM PEP. 23 nL of compound were delivered by a pin tool and 1 uL of enzyme mix (final concentration of 0.1 nM) in assay buffer (4 degree Celsius) was added. Plates were incubated at room temperature for 1 hour. Two uL of detection mix (Kinase-Glo, Promega; at 4 degree Celsius protected from light) was added and luminescence read by a ViewLux (Perkin Elmer) at 1 second exposure/plate. Data were normalized to the uninhibited (row 31). Additionally, a no enzyme and 5-fold enzyme control was dispensed in row 32, split equally between the two conditions.", "units": {"activity change, positive = activation": "%"}, "values": [
      {"smiles": "O=S(=O)(c1ccc2c(c1)OCCO2)N1CCN(S(=O)(=O)c2c(F)cccc2F)CC1", "activity change, positive = activation": -0.557},
      {"smiles": "COc1cccc(Cn2ncc3c4sc(S(C)=O)cc4n(C)c3c2=O)c1", "note": "(centres undefined)", "activity change, positive = activation": -7.39},
      {"smiles": "Cc1ccc(NS(=O)(=O)c2ccc3c(c2)CCC(=O)N3)cc1C", "activity change, positive = activation": -1.46},
      {"smiles": "Nc1cccc(S(=O)(=O)N2CCCN(S(=O)(=O)c3ccc4c(c3)OCCO4)CC2)c1", "activity change, positive = activation": 10.9}
    ]}
  ]
}
